Here are results for 40 compounds from PubChem BioAssay (NCATS).

The structures appear in SMILES notation. Records with an inconclusive call do not appear. Unmarked numbers belong to inactive results. The source made the active and inactive calls. Calls follow the shape of the dose curve; as a rule, active = well fitted cell-killing curve with a large enough effect; inconclusive = small, poorly fitted or top-dose-only effect, or effect the other way; inactive = no such curve, though single readings can be large or run the other way.
Potency is read from the fitted curve at half-maximal effect.

A short description of the experiment: Viability qHTS for spleen associated tyrosine kinase inhibitor (SYKi) drug resistant MV4-11 cells (AID 1963824). Also: nearly all actives have a fitted effect of over 35% in size. The conditions noted are these: SYKi-resistant MV4-11 viability, CellTiter-Glo, 72 h; series mostly up to 45 µM; viability, % of control: at the top concentration. In a few lines:
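SYK inhibitor-resistant MV4-11 AML cells, 500 per well, added to predispensed compounds and incubated 72 hr at 37 C, 5% CO2. Viability measured by CellTiter-Glo luminescence after 10 min at room temperature.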
Consider `CC(=O)OC1C(CO)OC(O[C@H]2[C@H](OC(=O)[C@]34CCC(C)(C)C[C@H]3C3=CCC5[C@@]6(C)CC[C@H](O[C@@H]7O[C@H](C(=O)O)[C@@H](O)[C@H](O[C@@H]8OC[C@@H](O)[C@H](O)[C@H]8O)[C@H]7O[C@@H]7O[C@H](CO)[C@H](O)[C@H](O)[C@H]7O)[C@@](C)(C=O)C6CC[C@@]5(C)[C@]3(C)C[C@H]4O)O[C@H](C)[C@H](OC3OC(C)C(OC4OCC(O)C(O)C4O)C(O)C3O)[C@@H]2O)C(O)C1O` (stereo not given in full), for which the viability, % of control is 100% [at 9.25 µM]. Consider `COC(=O)C1=COC(OC2OC(CO)C(O)C(O)C2O)C2C1CC(OC(=O)C(O)CC(=O)O)C2C` (stereo not given), for which the “viability, % of control” value was 91.4% [at 17.3 µM]. Consider `CC1(C)CC[C@]2(C(=O)O[C@@H]3O[C@H](CO)[C@@H](O)[C@H](O)[C@H]3O)CC[C@]3(C)C(=CCC4[C@@]5(C)CC[C@H](O[C@@H]6O[C@H](C(=O)O)[C@@H](O)[C@H](O)[C@H]6OC6OC(CO)C(O)C(O)C6O)C(C)(C)C5CC[C@]43C)[C@@H]2C1` (stereo not given in full), for which the viability, % of control is 91% [at 9.25 µM]. Still for that read-out and setting: the result for `C[C@@]1(C(=O)O)CCC[C@@]2(C)C3=CC[C@H]4C[C@@]3(CC[C@H]12)CC4(O)CO` (stereo not given in full) reads 71.8%; that for `CC1OC(OC2C(OC3C(O[C@H]4CC[C@@]5(C)C(CC[C@]6(C)C5CC=C5C7CC(C)(C)CC(O)[C@]7(C)CC[C@]56C)C4(C)C)OC(C(=O)O)C(O)C3O)OCC(O)C2O)C(O)C(O)C1O` (stereo not given in full), 94.4% [at 9.25 µM]. For the compound `C=CC(=O)N1CCN(C(=O)CNc2cc(I)c(Cl)cc2O)CC1`, the Potency was 6.51 µM (active).

For `COc1cc(-c2cccc(O)c2)cc2c1OCO2`, the “viability, % of control” value was 78.7%.

Take `COc1cc(C)c(C(=O)O[C@@H]2[C@H](O)[C@@H](CO)O[C@H]2n2ccc(=O)[nH]c2=O)c(OC)c1`: the “viability, % of control” value was 90.2% [at 17.3 µM]. As for `C=C[C@H]1[C@H](O[C@@H]2O[C@H](CO)[C@@H](O)[C@H](O)[C@H]2O)OC=C(C(=O)OC)[C@H]1C/C=C(/C=O)[C@@H]1C(C(=O)OC)=CO[C@@H](O[C@@H]2O[C@H](CO)[C@@H](O)[C@H](O)[C@H]2O)[C@@H]1C=C`, the “viability, % of control” value was 103% [at 17.3 µM]. Turning to `COC(=O)/C=C/c1ccc(O[C@@H]2O[C@H](CO)[C@@H](O)[C@H](O)[C@H]2O)cc1`, the “viability, % of control” value was 82.8%.

Take `CC(=O)[C@@H]1C[C@H](C(C)(C)O[C@@H]2O[C@H](CO)[C@@H](O)[C@H](O)[C@H]2O)CC[C@@]2(CO)OC(=O)C[C@@H]12`: the “viability, % of control” value is 101% [at 17.3 µM]. `CC1=C(C)C(=O)OC(C(C)(O)C2CCC3C4CC=C5CC(OC6OC(COC7OC(CO)C(O)C(O)C7O)C(O)C(O)C6O)CC(O)C5(C)C4CCC32C)C1` (stereo not given): the “viability, % of control” value was 78% [at 17.3 µM]. For `CC(C)=C1CC2[C@](C)(CC[C@@H](OC(=O)C3(C)OC3C)[C@@]2(C)O)CC1=O` (stereo not given in full), the “viability, % of control” value is 94%. Regarding `Nc1ccc(-c2cccc3c(=O)cc(N4CCOCC4)oc23)cc1`, the Potency was 7.31 µM (active). As to `CC1(C)CCC2(CC1)N[C@@H](C(=O)N[C@@H]1CC[C@@H](C(N)=O)OC1)[C@H](c1ccnc(Cl)c1F)[C@]21C(=O)Nc2cc(Cl)ccc21`, the Potency is 5.68 µM (active).

Regarding `COc1cc(C2Oc3c(OC)cc(CCCO[C@@H]4O[C@H](CO)[C@@H](O)[C@H](O)[C@H]4O)cc3C2CO)ccc1O` (stereo not given in full), the “viability, % of control” value is 74.4% [at 17.3 µM]. As for `CCOC(=O)C1=CCCCC1S(=O)(=O)Nc1ccc(F)cc1Cl` (stereo not given), the Potency is 16.6 µM (active). On to `CCCCC(=O)N(Cc1ccc(-c2ccccc2-c2nn[nH]n2)cc1)C(C(=O)O)C(C)C` (stereo not given), for which the “viability, % of control” value is 88.9%. For the compound `COc1c(C)c(OCC(O)C(C)(C)O)cc2c1CNC2=O` (stereo not given), the “viability, % of control” value was 78.3%. With `Cc1cc2c(N3CCCC3)nc(N3CCCC3)nc2n1C`, the Potency is 7.31 µM (active). Consider `CC(=O)N[C@H](Cc1ccc2ccccc2c1)C(=O)N[C@H](Cc1ccc(Cl)cc1)C(=O)N[C@H](Cc1cccnc1)C(=O)N[C@@H](CO)C(=O)N[C@@H](Cc1ccc(O)cc1)C(=O)N[C@H](CCCNC(N)=O)C(=O)N[C@@H](CC(C)C)C(=O)N[C@@H](CCCN=C(N)N)C(=O)N1CCC[C@H]1C(=O)N[C@H](C)C(N)=O`, for which the “viability, % of control” value was 118% [at 17.3 µM]. As for `COC(=O)[C@]12C(=O)C(C)=C(O)[C@@]1(C)C(C)=CC1[C@@]34CC[C@@H](OC(C)=O)C(C)(C)C3[C@H](C[C@]12C)OC4=O` (stereo not given in full), the “viability, % of control” value was 101% [at 17.3 µM].

For `Cc1c(F)cc(C(=O)NC2CC2)cc1-c1ccc(C(=O)NCC(C)(C)C)cn1`, the Potency is 0.461 µM (active). For the compound `C[C@@H]1O[C@@H](O[C@H]2[C@H](O[C@H]3[C@H](O[C@H]4CC[C@@]5(CO)C(CC[C@]6(C)C5CC=C5C7CC(C)(C)C[C@@H](O)[C@]7(C)CC[C@]56C)C4(C)C)O[C@H](C(=O)O)[C@@H](O)[C@@H]3O)OC[C@@H](O)[C@@H]2O)[C@H](O)[C@H](O)[C@H]1O` (stereo not given in full), the viability, % of control is 70% [at 9.25 µM].

On to `Cc1ccc(-c2c(-c3nn(C)c4ncnc(N5CC[C@H](N6CCCCC6)C5)c34)cnn2C)cc1`, for which the “viability, % of control” value is 78.3%. As for `O=C1NC(Cc2ccc(O)cc2)C(=O)N2CCCC12` (stereo not given), the “viability, % of control” value is 74.2%. As for `C/C(=C\CCC(C)(C)O)CCO[C@@H]1O[C@H](CO[C@@H]2O[C@@H](C)[C@H](O)[C@@H](O)[C@H]2O)[C@@H](O)[C@H](O)[C@H]1O`, the “viability, % of control” value was 94.8% [at 17.3 µM]. As for `COc1c(F)cccc1C(=O)N1C[C@@H](C)CC[C@H]1CNc1ccc(Br)cn1`, the Potency was 9.2 µM (active). Turning to `COC(=O)C12C(=O)C(C)=C(O)C1(C)C(C)=CC1C3(CO)CCC(O)C(C)(C)C3CCC12C` (stereo not given), the “viability, % of control” value was 75% [at 17.3 µM]. `CC/C=C\[C@H](O)[C@H](O)C1=C(C)C(=O)[C@]2(O1)C(=O)N[C@@](O)(C(=O)c1ccccc1)[C@@H]2O`: the “viability, % of control” value was 83.6% [at 17.3 µM]. The same measure, in the same setting: the result for `C[C@@H]1O[C@@H](O[C@H]2[C@H](OC(=O)[C@]34CCC(C)(C)C[C@H]3C3=CCC5[C@@]6(C)C[C@H](O)[C@H](O[C@@H]7O[C@H](CO)[C@@H](O)[C@H](O)[C@H]7O)[C@@](C)(CO)C6[C@H](O)C[C@@]5(C)[C@]3(C)C[C@H]4O)OC[C@H](O)[C@@H]2O)[C@H](O)[C@H](O)[C@H]1O[C@@H]1OC[C@@H](O)[C@H](O[C@H]2OC[C@](O)(CO)[C@H]2O)[C@H]1O` (stereo not given in full) reads 104% [at 9.25 µM]. Regarding `O=C(Nc1nc2ccc([N+](=O)[O-])cc2s1)C1CCCCC1`, the Potency is 18.4 µM (active). Take `CNS(=O)(=O)c1ccccc1Nc1nc(Nc2ccc(N3CCN(C)CC3)cc2OC)ncc1Cl`: the Potency is 0.0366 µM (active). In the case of `COC(=O)C1=CO[C@@H](O[C@@H]2O[C@H](CO)[C@@H](O)[C@H](O)[C@H]2O)[C@H]2[C@@H]1C=C[C@]21C=C([C@H](C)OC(=O)/C=C/c2ccc(O[C@@H]3O[C@H](CO)[C@@H](O)[C@H](O)[C@H]3O)cc2)C(=O)O1`, the “viability, % of control” value is 77.2% [at 17.3 µM].

For the compound `C/C(=N\N=C(N)N)c1cc(NC(=O)CCCCCCCCC(=O)Nc2cc(/C(C)=N/N=C(N)N)cc(/C(C)=N/N=C(N)N)c2)cc(/C(C)=N/N=C(N)N)c1`, the Potency was 9.2 µM (active). In the case of `O=C(/C=C/c1ccc(O)cc1)O[C@H]1[C@@H]2C=CO[C@@H](O[C@@H]3O[C@H](CO)[C@@H](O)[C@H](O)[C@H]3O)[C@@H]2[C@@]2(CO)O[C@@H]12`, the “viability, % of control” value was 92.3% [at 17.3 µM]. The same measure, in the same setting: the result for `CC1CCC2(C(=O)OC3OC(COC4OC(CO)C(O)C(O)C4O)C(O)C(O)C3O)CCC3(C)C(=CCC4C5(C)CCC(O)C(C)(C(=O)O)C5CCC43C)C2C1(C)O` (stereo not given) reads 98.8% [at 9.25 µM]; that for `CC1CC[C@]2(C(=O)O)CC[C@]3(C(=O)O)C(=CCC4[C@@]5(C)CC[C@H](OC6OC(C)C(O)C(OC7OC(CO)C(O)C(O)C7O)C6O)C(C)(C)C5CC[C@]43C)C2C1C` (stereo not given in full), 71.7% [at 17.3 µM]. `CCOc1ccc(-n2c([C@@H](C)N(Cc3cccnc3)C(=O)Cc3ccc(OC(F)(F)F)cc3)nc3ncccc3c2=O)cc1`: the Potency is 16.4 µM (active).

Take `CCCOc1ccc(-c2nc(OC)c3ccccc3n2)cc1`: the “viability, % of control” value is 85.6%.
